# The whole screen tested about 650,000 compounds, of which about 5,900 (0.91%) were called active. The entries come from a sample that favours actives as a whole. Unmarked numbers belong to inactive results. Cut-off read from the data, not from the text of the source: active = inhibition above about 50%; inactive = the rest.
# Biological target: Microphthalmia-associated transcription factor (Homo sapiens) (UniProt O75030)
# Assay: MITF inhibitors, primary screen, biochemical, AlphaScreen, human (AID 1259374);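 note: 0% = vehicle wells with protein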
# Details: AlphaScreen MITF homodimerization, bead proximity signal; at 2.6 µM; stronger effect = higher value
# Microphthalmia-associated transcription factor (Homo sapiens), sequence (O75030 whole entry, looked up): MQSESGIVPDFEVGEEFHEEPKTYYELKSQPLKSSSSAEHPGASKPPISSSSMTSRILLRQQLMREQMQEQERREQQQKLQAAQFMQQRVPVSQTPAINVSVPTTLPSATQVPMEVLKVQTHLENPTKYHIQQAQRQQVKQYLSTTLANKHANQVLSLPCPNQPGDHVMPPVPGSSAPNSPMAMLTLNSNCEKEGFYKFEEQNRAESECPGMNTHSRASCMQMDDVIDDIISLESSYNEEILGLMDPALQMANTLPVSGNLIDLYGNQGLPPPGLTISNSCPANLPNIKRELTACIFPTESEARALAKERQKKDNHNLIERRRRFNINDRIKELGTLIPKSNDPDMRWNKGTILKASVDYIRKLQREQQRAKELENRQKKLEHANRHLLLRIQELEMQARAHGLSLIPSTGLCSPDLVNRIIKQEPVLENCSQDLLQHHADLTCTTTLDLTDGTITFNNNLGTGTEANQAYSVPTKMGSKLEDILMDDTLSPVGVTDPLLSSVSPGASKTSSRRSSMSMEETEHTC
row,SMILES,inhibition
1,O=S(=O)(c1ccc2ccccc2c1)N1CCN(CC2CC3C=CC2C3)CC1 (stereo not given),-6.53%
2,O=C(Cn1nnc2ccccc21)N/N=C/c1c(O)ccc2ccccc12,14.9%
3,Cc1cc(NC(=O)Cc2ccccc2)n(-c2nc(C)c(C)c(=O)[nH]2)n1,24.5%
4,O=C1c2ccccc2C(=O)N1CCSc1nc2sc3c(c2c(=O)n1-c1ccccc1)CCCC3,-1.49%
5,COCCOC(=O)c1sc(=S)n(CCOC)c1N,-3.44%
6,COC(=O)C1(C)NC(c2ccccc2OC)C2C(=O)N(c3ccccc3)C(=O)C21 (stereo not given),17.7%
7,O=C1c2ccccc2C(O)N1Cc1ccccc1 (stereo not given),3.72%
8,O=C1NC(=S)N(c2ccccc2)C(=O)/C1=C/c1ccc(N2CCCC2)o1,1.33%
9,Clc1ccc(-c2cc(NCCCn3ccnc3)ncn2)cc1,14.7%
10,O=C(CNCc1cccnc1)Nc1ccc(C(=O)N2CCCCC2)cc1,93.3% (active)
11,O=C(Nc1ccc(Cl)c(Cl)c1)C1C2C=CC3(O2)C1C(=O)N(Cc1cccs1)C3C(=O)NC1CCCCC1 (stereo not given),6.14%
12,O=C(O)C1Nc2ccc(Cl)cc2C2C=CCC12 (stereo not given),77% (active)
13,CCNC(=O)CSc1ccc(C)cc1,1.07%
14,COc1ccc(CN2CCC(C(N)=O)CC2)cc1OC,1.23%
15,C[C@H](O)[C@H]1NC(=O)[C@H]2CN(C(=O)c3ccccc3)CCN2C1=O,-12.5%
16,COc1cc(CN2CCN(Cc3ccc(Cl)cc3)CC2)c([N+](=O)[O-])cc1OC,65.5% (active)
17,Cc1cccc(NC(=O)CC[C@H]2CN(Cc3ccccc3)CC[C@H]2N(C)C)c1,-2.16%
18,CCc1nnc(NC(=O)CSc2nnc(-c3ccccn3)n2-c2ccccc2C)s1,1.39%
19,Cc1cc([N+](=O)[O-])cc2c1NC(C(=O)O)C1CC=CC21 (stereo not given),24.6%
20,O=C(O)CN1C(=O)/C(=C/c2cccc([N+](=O)[O-])c2)SC1=S,4.75%

row,SMILES,inhibition
1,Cc1ccc(-c2nc(C#N)c(NCCCn3ccnc3)o2)cc1,-5.46%
2,C=CCNC(=O)c1cc2cc(Cl)ccc2oc1=O,12.4%
3,O=C(COc1ccccc1)NCc1cccnc1,-5.7%
4,N#Cc1c(/N=C/c2ccccc2OCC(=O)O)sc2c1CCCC2,2%
5,O=C(Cc1ccc(F)cc1)Nc1cnn(-c2cccc(C(=O)Nc3ccc(N4CCOCC4)cc3)c2)c1,-19.1%
6,O=C(CCCN1C(=O)/C(=C\c2ccco2)SC1=S)Nc1ccccc1C(=O)O,9.5%
7,CC(CCn1cccn1)NC(=O)CCc1nnc(-c2ccccc2)o1 (stereo not given),1.03%
8,COc1cc(C(=O)NC(c2ccccc2Cl)c2cc([N+](=O)[O-])c3cccnc3c2O)cc(OC)c1OC (stereo not given),24.9%
9,COc1ccc(-c2nc(Nc3cc(OC)c(OC)c(OC)c3)c3[nH]cnc3n2)cc1,63.2% (active)
10,Cc1ccc(C(C)C)c(OCCN2CCNCC2)c1,74.9% (active)
11,COc1cc(CN2CCN(Cc3ccc(OC)c(OC)c3)CC2)cc(OC)c1,71.4% (active)
12,COc1ccc(OCCOCCOc2ccc([N+](=O)[O-])cc2Cl)cc1,3.66%
13,COc1ccccc1NC(=O)Cn1cnc2sc(C(=O)Nc3nc4ccc(Br)cc4s3)c(C)c2c1=O,17.9%
14,Cc1ccc(C(C)C)c(OCC#CCN2CCNCC2)c1,77.2% (active)
15,N#Cc1ccc(-c2cccnc2)nc1SCC(=O)c1ccc(Cl)cc1,-7.18%
16,Cc1ccc(OCCN2CCNCC2)cc1C,9.7%
17,Cc1cccc(OCCN2CCNCC2)c1C,73.1% (active)
18,Cc1ccccc1-n1c(SCC(=O)Nc2ccc(C(N)=O)cc2)nnc1-c1ccncc1,24.8%
19,CCOc1ccc(CN2CCN(C(=O)c3cccc(Cl)c3)CC2)cc1,58.5% (active)
20,O=[N+]([O-])c1ccccc1S(=O)(=O)N1CCN(C2Cc3ccccc3C2)CC1,52.9% (active)

row,SMILES,inhibition
1,C=CCn1c(C)cc(-c2csc(NC(=O)c3ccc([N+](=O)[O-])s3)n2)c1C,5.62%
2,CCOC(=O)CSC1=Nc2ccccc2C2=NC(C(C)C)C(=O)N12 (stereo not given),1.69%
3,CN(C)c1cc(NCCN2CCC3(CC2)OCCO3)c2c3c(onc13)-c1ccccc1C2=O,50.7% (active)
4,O=C(N/N=C/c1cc(Br)ccc1O)c1cc(-c2cccs2)[nH]n1,17.6%
5,CCN(CC)C(=O)C1CCCN(c2cccc(C(=O)NCCOc3ccccc3)c2)C1 (stereo not given),17.9%
6,CC(C)c1ccc(NC(=O)CSc2nnc(CNC(=O)c3ccccc3)n2C)cc1,14%
7,O=C(CN1CCN(C(=O)c2cccs2)CC1)c1cccs1,-1.86%
8,Cc1cnc(C)c(-c2ccc3c(c2)CC(CNC(=O)/C=C/c2cccc(F)c2F)O3)n1 (stereo not given),10.3%
9,O=C1NC2(CCCCC2)N(C(=O)c2ccc(Cl)cc2)C2=C1CCCC2,9.62%
10,CCOc1cc(CN2CCN(Cc3cc(OC)cc(OC)c3)C(CCO)C2)ccc1OC (stereo not given),0.98%
11,CCOc1cc(CN2CCN(Cc3cccc(OC)c3)C(CCO)C2)ccc1O (stereo not given),-2.92%
12,COCCn1nnnc1C(c1ccc2ncccc2c1)N1CCOCC1 (stereo not given),12%
13,CCOC(=O)c1sc(NC(=O)C(C)Sc2nnc(CNC(=O)c3ccc(Cl)cc3Cl)n2C)c(C(=O)OCC)c1C (stereo not given),-5.12%
14,COc1ccc(CN2CCN(C3CCC(C)CC3)CC2)c(OC)c1OC (stereo not given),63.1% (active)
15,COc1ccccc1CN1CCN(S(=O)(=O)c2ccc([N+](=O)[O-])cc2)CC1,39.9%
16,CCOC(=O)c1sc(=S)n(-c2cccc(C(F)(F)F)c2)c1N,-1.48%
17,CCCCN1C(=O)c2cccc3c(C(C)=O)ccc(c23)C1=O,7.62%
18,O=C(c1cccs1)N1CCN(S(=O)(=O)c2ccc(Cl)cc2)CC1,-0.92%
19,COc1cc2nc(-c3cccc(C(C)=O)c3)nc(N)c2cc1OC,60.9% (active)
20,COc1cc2nc(-c3cccc(C(C)=O)c3)nc(Nc3ccc(N4CCOCC4)cc3)c2cc1OC,1.79%

# Reference: PubChem BioAssay AID1259374 (The Scripps Research Institute Molecular Screening Center, 2018)
